PriA SSB inh – K. pneumoniae PriA-SSBct interaction inhibition. AlphaScreen SSBct-PriA binding, biotinylated peptide. inhibition, % at 33 µM. actives 0.6% (n = 430,000). AID 1272365; in the data active = inhibition mostly above about 37%, no sharp cut-off; inactive = mostly below about 20%;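 also: plate controls were negative control peptide for no effect and reference peptide for full effect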
PfHsp40 yeast – restores yeast growth despite PfHsp40 toxicity; growth rescue, % at 12.5 µM; AID 504582; actives 0.68% (n = 340,000); S. cerevisiae expressing PfHsp40, growth rescue, ATP luminescence; in the data active = growth rescue above about 28%, passing the limit was not always enough; inconclusive = no clear call, values can overlap the other calls;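 also: yeast W303a lacking pdr1 and pdr3 grown in galactose medium; growth measured after three days at 30 °C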
PrPC surface inh – inhibitors of human cell surface prion protein PrPC | TR-FRET read-out | inhibition, % at 13.8 µM | actives 0.43% (n = 370,000); in the data active = inhibition above about 24%; also: 0% = median of the test wells and 100% = reference compound wells
BH1578 lux ind – quorum light induction in luxS cqsA deficient V. cholerae; V. cholerae BH1578 lux reporter, luminescence, 6 h; activation, % at 18.7 µM; actives 0.16% (n = 350,000); in the data active = activation mostly above about 9.7%, no sharp cut-off; inconclusive = no clear call, values can overlap the other calls; inactive = mostly below about 3.7%
SARS 3CLpro inh – SARS-CoV 3CLpro protease inhibition | actives 0.14% (n = 290,000) | recombinant SARS-CoV 3CLpro, quenched FRET peptide cleavage | P0C6X7 | AID 1706 | inhibition, % at 6 µM; in the data active = inhibition above about 12%
PrP UTR inh – suppresses PrP 5' UTR mRNA reporter expression; cell-based PrP 5' UTR mRNA reporter, plate reader; inhibition, % (test concentration not listed); actives 0.35% (n = 340,000); in the data active = inhibition above about 52%; also: 0 = median of the neutral control wells
PrP 5UTR single – prion 5' UTR mRNA inhibition, cherry-pick retest | shares compounds with PrP UTR inh | cell-based prion protein 5' UTR reporter, plate reader | inhibition, % at 2.5 µM | actives 48% (n = 1,100) | AID 504592; in the data active = inhibition above about 54%; inconclusive = no clear call, values can overlap the other calls
Starred values were filed as active, the others as inactive; i = inactive; ? = inconclusive; · = not tested or not shown; ! = not confirmed by another sample. Compounds with a hit are over-represented: about 1.6% of the library has one in this group of screens.

SMILES | PriA SSB inh | PfHsp40 yeast | PrPC surface inh | BH1578 lux ind | SARS 3CLpro inh | PrP UTR inh | PrP 5UTR single
COc1cc(/C=C2\COC/C(=C\c3cc(OC)c(OC)c(OC)c3)C2=O)cc(OC)c1OC | -7.5 | 0.8 | -2.6 | -0.4 | 1.2 | 89.1* | 96.8*
O=C(O)c1cccc(COc2ccc(CO)cc2Cl)c1 | 3.3 | 0.5 | 6.3 | -7.1 | · | 93.3* | 92.7*
CC1Oc2ccccc2N(Cc2ccccc2Cl)C1=O (stereo unspecified) | -10.5 | -0.6 | · | -2.2 | 0.8 | -6.3 | ·
CS(=O)(=O)c1cccc(C(=O)N2CCN(c3ccccc3)CC2)c1 | -9.0 | · | · | · | · | · | ·
COc1ccc(CCNC(=O)Nc2ccc(-c3cnc4n3CCC4)cc2)cc1 | -3.0 | · | · | · | · | · | ·
O=C(COc1cc(=O)n2ccccc2n1)Nc1ccc(OC(F)(F)F)cc1 | -15.0 | · | · | · | · | · | ·
CC(C)CNC(=O)COC(=O)C1c2ccccc2Oc2ccccc21 | 6.2 | 1.9 | 7.1 | 0.6 | 3.7 | 76.8* | -5.6
COc1ccccc1C(=O)N1CCCC1(C#N)c1ccccc1 (stereo unspecified) | -5.3 | -0.9 | -6.7 | -0.6 | -5.1 | 82.7* | -10.5
O=C(CCc1csc(NC(=O)Nc2cccc(Cl)c2)n1)NCc1ccc(F)cc1 | -2.0 | · | · | · | · | · | ·
C(=N\Nc1ccc2ccccc2n1)/c1ccc2c(c1)OCCO2 | · | -0.8 | 6.5 | i | 3.3 | 83.4* | 68.9*
Cc1ccc(C(=O)Nc2cnc3ccccc3c2)cc1 | -3.0 | -1.3 | -0.8 | 1.5 | 0.5 | 88.9* | 86.8*
Cc1cc2ncc(CCCNC(=O)c3cc4cc(F)ccc4s3)cn2n1 | -4.0 | · | · | · | · | · | ·
COc1cc(/C=C/CN2CCN(Cc3ccc(C)o3)C(CCO)C2)ccc1O (stereo unspecified) | 3.0 | -0.9 | -5.5 | i | -3.3 | 54.8* | ?
CC(C)c1ccc2oc(-c3cc(N)ccc3O)nc2c1 | 2.8 | 0.7 | 3.6 | · | 2.0 | 63.3* | 33.3
C=CCN=C1NN=C(c2cc(C)n(CCOC)c2C)CS1 | -2.7 | -0.5 | 10.9 | 0.1 | 7.4 | 46.1 | ·
O=C(Nc1cccnc1)OC1CCCCC1 | -6.6 | 1.0 | 3.4 | -0.3 | -3.8 | 74.9* | -36.0
CC1(c2ccc(Cl)cc2)NC(=O)N(CC(=O)N2CCc3ccccc32)C1=O (stereo unspecified) | -8.1 | -0.8 | 5.5 | i | · | -8.0 | ·
O=C(O)c1cccc(-c2noc(-c3cccc(Cl)c3)n2)c1 | -12.9 | -0.3 | 3.3 | -2.2 | · | 81.5* | 84.4*
O=C(c1oc(=O)c2ccccc2c1-c1ccccc1)N1CCC(O)CC1 | -10.9 | 0.0 | 9.3 | i | -1.2 | 68.3* | -21.1
COc1ccc(SCC(=O)N(Cc2ccccn2)c2nc3c(C)cc(Cl)cc3s2)cc1 | -6.0 | · | · | · | · | · | ·
CCN1/C(=C\C=C\C2=[N+](CC)c3ccccc3C2(C)C)C(C)(C)c2ccccc21 | -14.0 | 121.1* | · | -4.3 | -10.7 | 63.2* | 67.1*
O=C(N/N=C/c1cc(O)ccc1Br)c1cccnc1 | · | -0.3 | 3.2 | -0.3 | 1.9 | -1.5 | ·
Cc1cc(C=C2Sc3ccccc3N2C)cc(C)[n+]1C[C@@H]1CCCO1 | 5.0 | · | · | · | · | · | ·
COc1ccccc1C(=O)Nc1nc2ccccc2[nH]1 | -4.9 | 0.8 | -8.9 | 0.4 | -10.5 | 92.0* | 92.5*
CCc1ccc(S(=O)(=O)N2CCN(c3ccc(-c4ccc(C)cc4C)nn3)CC2)s1 | -5.0 | · | · | · | · | · | ·
SMILES | PriA SSB inh | PfHsp40 yeast | PrPC surface inh | BH1578 lux ind | SARS 3CLpro inh | PrP UTR inh | PrP 5UTR single
Cc1ccc(C(=O)Nc2nc3ccccc3[nH]2)cc1 | 3.8 | -3.5 | -3.1 | -0.6 | -1.6 | 61.1* | 64.9*
CCOC(=O)C1C(OC(=O)c2ccccc2)CC2CCC1N2C (stereo unspecified) | -1.9 | -0.6 | -4.5 | -0.3 | · | 69.6* | 1.3
O=C(COC(=O)COc1ccc(Cl)cc1)NC1CCS(=O)(=O)C1 (stereo unspecified) | -5.9 | -0.7 | 0.3 | -0.6 | · | -9.6 | ·
COc1ccc(Cc2nnc(C3CCN(C(=O)Nc4ccccc4OC)CC3)s2)cc1 | -1.0 | · | · | · | · | · | ·
Cc1c(C(=O)OCCOC(C)C)[nH]c2c1C(=O)CC(c1ccco1)C2 (stereo unspecified) | 4.1 | 2.6 | · | 0.9 | -0.5 | 65.5* | 90.4*
CC(=O)Nc1cccc(C(=O)O)n1 | 11.7 | -0.3 | 3.2 | -0.8 | 1.0 | 87.8* | -10.7
O=S(=O)(c1ccccc1C(F)(F)F)N1CCN(c2ncnc3c2nnn3-c2ccccc2)CC1 | -1.0 | · | · | · | · | · | ·
CC(=O)OCC(=O)Nc1ccccc1C | 7.4 | 0.4 | 8.0 | -0.9 | -3.4 | 76.2* | -7.8
COc1ccc(OCc2cccc(C(=O)O)c2)cc1 | -18.7 | 1.0 | -0.6 | i | · | 93.3* | 93.6*
O=C(CC(Nc1ccc(Cl)cc1Cl)C(=O)O)c1ccccc1 (stereo unspecified) | -20.1 | 2.3 | -6.2 | i | -2.6 | 62.9* | 16.1
Cc1nnsc1C(=O)N1C2C=CCC1CC2 (stereo unspecified) | -11.0 | · | · | · | · | · | ·
Oc1ccc2c3c1O[C@H]1[C@@H](O)CC[C@@]4(O)[C@@H](C2)N(CC2CCC2)CC[C@]314 | 7.6 | -0.9 | 10.1 | -0.3 | · | 62.9*! | -6.5
Cc1cccc(/C=N/Nc2ccc3ccccc3n2)c1 | · | 0.0 | 6.8 | i | 2.4 | 75.5* | 66.3*
O=C(COC(=O)c1ccc(N2CCOCC2)c([N+](=O)[O-])c1)Nc1ccc2c(c1)OCO2 | -8.8 | -1.1 | -10.0 | -0.3 | -4.9 | -58.8 | ·
Cc1c(C(=O)N2CCc3oncc3C2)cnn1-c1ccccc1 | 12.0 | · | · | · | · | · | ·
O=C(NNC(=O)c1cc(F)c(F)cc1Cl)c1ccc(NS(=O)(=O)c2cccs2)cc1 | -7.2 | 1.1 | 8.0 | -0.3 | · | · | ·
CCN1C(=O)[C@H]2[C@H]3CN=C(SC)N3[C@@](CC)(C(=O)OC)[C@H]2C1=O | 5.5 | 0.1 | 4.7 | i | · | 66.0* | -11.4
Cc1cc2sc3ccc(C#CC4(O)CCCCC4)cc3c(=O)c2cc1C | -2.7 | 0.8 | 2.4 | i | · | 92.3* | 92.8*
O=C(/C=C/c1ccccc1)NNC(=O)c1cnccn1 | 37.8 | · | · | · | · | · | ·
CCOP(=O)(OCC)c1nc(-c2cccc3ccccc23)oc1N1CCCCC1 | -48.8 | 0.0 | 1.6 | 0.2 | 4.0 | 71.9* | 1.0
CC1OC(OC2CC(O)C3(CO)C4C(O)CC5(C)C(C6=CC(=O)OC6)CCC5(O)C4CCC3(O)C2)C(O)C(O)C1O (stereo unspecified) | -3.0 | -2.5 | -5.3 | -0.3 | · | 91.1* | 92.7*
CCOC(=O)Cc1[nH]nc2c1C(c1ccsc1)C(C#N)=C(N)O2 (stereo unspecified) | -17.6 | -1.6 | 1.3 | -1.5 | -0.2 | 53.0* | -9.5

Compound activity from PubChem.
